# In PubChem BioAssay AID1558 (National Center for Advancing Translational Sciences (NCATS), 2009):
# Where “and” joins values, the source holds several entries; their conditions need not be identical. Identical values can stand only once. Inconclusive results are not listed. Where a call stands in place of a potency, no number is given. More than one record can exist for a structure, and the calls need not agree. Calls of active or inactive are those of the source. Calls follow the shape of the dose curve; as a rule, active = well fitted inhibition curve with a large enough effect; inconclusive = small, poorly fitted or top-dose-only effect; inactive = flat fitted curve, though single readings scatter.
# Biological target: Microtubule-associated protein tau (Homo sapiens) (UniProt P10636)
# Sequence (P10636 561-689 P618L limits assumed): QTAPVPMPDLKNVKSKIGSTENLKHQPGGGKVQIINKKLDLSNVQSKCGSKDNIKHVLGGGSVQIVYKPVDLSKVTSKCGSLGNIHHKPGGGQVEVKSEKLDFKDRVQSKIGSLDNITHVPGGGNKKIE
# Assay: Confirmation Concentration-Response Assay for Inhibitors of Tau Fibril Formation, Thioflavin T Binding
# Settings: recombinant tau K18 P301L (four-repeat tau fragment) heparin fibrillization, ThT fluorescence; series mostly up to 100 µM
# Outline: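 ThT fluorescence (450/510 nm), read 1 hr after adding 30 uM final dye, reported fibril formation in concentration-response format. Before that, 15 uM K18 P301L tau with 0.24 uM Alexa 594-labeled tracer aggregated 6 hr at 37 C with 20 uM heparin and compound, pH 7 acetate buffer.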
row,Structure (SMILES),Potency
1,O=C(Nc1cccc(-c2nc3ccccc3o2)c1)c1cc([N+](=O)[O-])ccc1N1CCOCC1,inactive
2,CCOC(=O)c1nn(-c2ccccc2)c(=O)c2c(NC(=O)c3ccccc3)scc12,inactive
3,Nc1nc2cc(S(=O)(=O)NC3=NCCCCC3)ccc2s1,20 µM (active)
4,COc1ccc(-n2nc(C(=O)O)c3csc(N)c3c2=O)cc1,1 µM (active)
5,CN(C)c1ccc(-c2cc[nH]c(=O)c2N)cc1,1.58 µM (active)
6,CCOC(=O)c1nn(-c2cccc(C(F)(F)F)c2)c(=O)c2c(N)scc12,0.891 µM (active)
7,COc1ccc(S(=O)(=O)Nc2cc(Sc3ncn[nH]3)c(O)c3ccccc23)cc1,2.82 µM (active)
8,COC(=O)c1c(NC(=O)CCCOc2ccc(C)cc2)sc2c1C(C(=O)OC)CC2 (stereo not drawn),3.55 µM (active)
9,Cc1nc2ccccc2oc1=O,inactive
10,COC(=O)c1c(N)sc2c1C(C(=O)OC)CC2 (stereo not drawn),inactive
11,NCCc1ccc(O)c(O)c1,inactive
12,CC(=O)Nc1sc(C)c2cnn(-c3ccccc3)c(=O)c12,inactive
13,O=C(Cc1ccccc1)Nc1sc2c(c1C(=O)Nc1ccc(Cl)cc1)CCCC2,1 µM (active) and inactive
14,Nc1nn(-c2ccccc2)c(=O)c2c(N)scc12,5.01 µM (active)
15,CCOC(=O)c1nn(-c2ccc(OC)cc2)c(=O)c2c(N)scc12,631 nM (active) and 3.16 µM (active)
16,COc1ccc(NC(=O)c2c(NC(=O)Cc3ccccc3)sc3c2CCCC3)cc1,inactive
17,COc1cc(/C=N/N=C2/NC(=O)C(CC(=O)O)S2)ccc1OCc1ccc(Cl)cc1 (stereo not drawn),inactive
18,COC(=O)c1c(NC(=O)C(C)(C)C)sc2c1C(C(=O)OC)CC2 (stereo not drawn),inactive
19,NC[C@@H](O)c1ccc(O)c(O)c1,inactive
20,CCOC(=O)c1nn(-c2ccccc2)c(=O)c(C#N)c1C,inactive
21,CCn1c(CSc2nccn2C)nc2cc(C(=O)O)ccc21,39.8 µM (active)
22,O=C(O)CC1S/C(=N/N=C/c2ccc(-c3ccccc3[N+](=O)[O-])o2)NC1=O (stereo not drawn),11.2 µM (active)
23,Cn1sc(NC(=O)c2ccccc2)nc1=O,inactive
24,CCN(c1ccccc1)S(=O)(=O)c1nnc(NC(=O)C(C)(C)C)s1,inactive
25,O=S(=O)(c1ccc(N=C2NN=C(c3cc(F)ccc3F)CS2)cc1)N1CCOCC1,4.47 µM (active)
26,Nc1scc2c(CO)nn(-c3ccccc3)c(=O)c12,3.98 µM (active)
27,O=C(Cc1ccccc1)Nc1sc2c(c1C(=O)Nc1ccc(Cl)cc1)CCOC2,inactive
28,CCOC(=O)c1nn(-c2ccccc2)c(=O)c2c(N)scc12,3.98 µM (active) and 7.94 µM (active)
